# Data as given in the supplement of paper PMC6555819.
# How the values were obtained:
# Assay in all cases: PBM binding z-score (relative to random genomic background probes); higher = stronger binding; sequences stand for … in GC…GCGATTGACAGCGTAGAATGAAGG
# [1] = test system: FXR:RXRa (NR concentration 270 nM, RXRa partner concentration 90 nM)
# Outline: (§1)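 Binding z-scores were set against random background probes. The data came from custom Agilent 4×180K protein-binding microarrays carrying double-stranded probes with 34-nt variable regions, incubated 1 h with ligand-free nuclear receptor dimers. Partner-specific antibodies detected binding, and scanned fluorescence was regression-normalized.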
# [2] = test system: LXRa:RXRa (NR concentration 270 nM, RXRa partner concentration 90 nM)
# Outline: as §1
# [3] = test system: LXRa homodimer (NR concentration 270 nM)
# Outline: as §1
# [4] = test system: LXRb:RXRa (NR concentration 270 nM, RXRa partner concentration 90 nM)
# Outline: as §1
# [5] = test system: LXRb homodimer (NR concentration 270 nM)
# Outline: as §1
# [6] = test system: PPARa:RXRa (NR concentration 270 nM, RXRa partner concentration 90 nM)
# Outline: as §1
# [7] = test system: PPARg:RXRa (NR concentration 180 nM, RXRa partner concentration 90 nM)
# Outline: as §1
# [8] = test system: PPARg:RXRa 270nM:90nM, anti-RXR (NR concentration 270 nM, RXRa partner concentration 90 nM)
# Outline: as §1
# [9] = test system: PPARg:RXRa 30nM:10nM, anti-RXR (NR concentration 30 nM, RXRa partner concentration 10 nM)
# Outline: as §1
# [10] = test system: PPARg:RXRa 90nM:30nM, anti-RXR (NR concentration 90 nM, RXRa partner concentration 30 nM)
# Outline: as §1
# [11] = test system: PPARg:RXRa DBDmut IVT, anti-RXR (DBD mutation: RXRa K156A/R161A, NR concentration 270 nM, RXRa partner concentration 90 nM)
# Outline: as §1
# [12] = test system: PPARg:RXRa IVT, anti-PPARg (NR concentration 270 nM, RXRa partner concentration 90 nM)
# Outline: as §1
# [13] = test system: PPARg DBDmut:RXRa IVT, anti-PPARg (DBD mutation: PPARg1 K132A/R137A, NR concentration 270 nM, RXRa partner concentration 90 nM)
# Outline: as §1
# [14] = test system: PPARg DBDmut IVT, anti-PPARg (DBD mutation: PPARg1 K132A/R137A, NR concentration 270 nM)
# Outline: as §1
# [15] = test system: PPARg homodimer (NR concentration 180 nM)
# Outline: as §1
# [16] = test system: PXR:RXRa (NR concentration 270 nM, RXRa partner concentration 90 nM)
# Outline: as §1
# [17] = test system: PXR homodimer (NR concentration 270 nM)
# Outline: as §1
# [18] = test system: RARa:RXR (NR concentration 270 nM, RXRa partner concentration 90 nM)
# Outline: as §1
# [19] = test system: RARa homodimer (NR concentration 270 nM)
# Outline: as §1
# [20] = test system: RARb:RXRa (NR concentration 270 nM, RXRa partner concentration 90 nM)
# Outline: as §1
Sequence,PBM binding z-score [1],PBM binding z-score [2],PBM binding z-score [3],PBM binding z-score [4],PBM binding z-score [5],PBM binding z-score [6],PBM binding z-score [7],PBM binding z-score [8],PBM binding z-score [9],PBM binding z-score [10],PBM binding z-score [11],PBM binding z-score [12],PBM binding z-score [13],PBM binding z-score [14],PBM binding z-score [15],PBM binding z-score [16],PBM binding z-score [17],PBM binding z-score [18],PBM binding z-score [19],PBM binding z-score [20]
CTCGAAAGGTCGTGCTCAGGTGAGTATTCCAAAC,5.42,3.85,0.158,3.32,0.259,4.52,2.26,3.47,0.582,1.86,0.897,1.51,0.28,0.396,1.7,3.33,0.16,4.06,0.262,3.76
CGAACTAGGTCAGAACGGGACAGTGAAGGATGAT,0.777,0.488,-0.316,0.113,-0.487,3.16,5.01,4.15,1.79,3.38,6.92,7.17,2.46,2.6,1.57,0.217,-0.225,0.856,-0.237,2.75
GCTATTAGTTGTAAGGGCAACCGAATGATTCTCG,0.301,0.305,0.235,0.38,-0.00961,0.472,0.397,0.63,0.129,0.634,0.378,0.518,0.0721,0.01,0.811,0.273,0.159,0.496,0.359,1.41
TCATATAGGTAAAAGGTGAATGTCGGTGTGGTAA,1.81,1.79,0.481,1.93,0.156,5.2,8.83,8.55,8.35,9.06,5.52,5.08,1.42,1.7,1.98,1.71,0.679,2.97,1.84,1.86
ATATGTAGGTTACATCCGGGTCATTCGGGCTATG,2.27,4.61,1.71,2.96,1.11,4.42,5.83,5.08,2.18,4.17,7.29,7.46,3.23,1.74,1.58,3.48,1.47,3.61,0.896,2.27
TCTGCTAGGTCAACGATGATCAGCTAATCTGCTA,3.12,1.96,-0.355,1.52,-0.366,3.32,2.74,2.86,2.03,2.38,4.26,4.06,0.35,0.888,0.451,0.896,-0.713,1.77,-0.998,3.99
ACTAGTTGGTCCGCTGAGGTCACACACAATTCGG,2.59,2.61,1.91,3.24,0.456,3.57,1.38,1.99,0.517,1.36,0.592,1.67,0.377,-0.126,2.76,4.69,2.24,4.51,0.677,2.97
TCATATGGGTAATACAGGTGAAAGTCGGCATCTA,0.355,1.4,0.0107,0.779,-0.138,1.82,1.1,2.13,2.8,2.4,3.38,2.88,1.3,0.765,0.704,0.281,-0.317,0.653,0.182,0.214
ACTAGCAGGCCAAGGGTCACTCTAGATTAGTCCG,1.88,3.2,0.239,2.54,-0.423,4.44,7.53,7.29,6.21,7.97,0.951,3.59,-0.404,-0.203,2.32,2.94,-0.367,4.14,-0.113,3.1
GCTAGTTGGTCAGTAAAAGGTCACACCCCGGTCG,2.85,4.02,4.42,3.74,0.781,4.19,2.69,4.11,2.14,3.78,0.618,2.91,-0.641,-0.291,3.31,4.6,0.747,5.06,0.952,4.21
AGAATGAGGTTATACGTAGATCAGTGAAGAAAGT,1.96,1.82,0.00702,1.51,0.326,2.96,1.92,2.13,0.914,1.38,3.57,2.11,1.37,1.44,0.559,1.15,0.463,1.56,0.81,1.39
CAAACTAGGTCACCGGAAGGTCAATGTCCGCATG,5.97,5.52,3.83,4.64,1.09,6.05,9.44,7.81,5.6,7.57,8.58,8.99,1.98,1.35,6.39,5.65,1.15,6.94,1.41,5.25
TCAATGAGGTTAAAGATCAGGGAACGTGGCGTCG,3.28,2.48,-0.228,1.66,0.0519,4.25,5.03,5.65,5.03,5.65,2.63,2.57,0.383,0.398,0.433,1.83,-0.0283,3.15,0.278,2.04
TGTCAAAGTTCAAAAGTAACGTAAGTATCCACAC,6.34,6.07,4.09,4.04,2.53,4.83,7.77,6.63,4.65,6.63,-0.0254,3.6,1.92,2.39,1.89,4.46,3.74,3.65,1.1,4.6
AGAACGAGGGCACGCTGCGTTGATAGCAGAGTAG,0.623,0.419,-0.7,-0.144,-0.905,1.75,1.89,1.74,0.373,1,4.17,3.95,0.425,-0.427,0.0277,0.123,-0.527,0.344,-0.962,2.52
TCTGCTAGGTCAGTTGCTCAGCTAACGAGCTGCC,0.259,0.241,-0.836,-0.204,-0.131,0.67,-0.489,1.14,0.796,1.19,2.23,2.17,-0.136,0.103,-0.987,-0.163,-1.12,-0.122,-1.62,2.9
ACTAGCAGGCCAAGGGTCACTTAAGATTAGTCCG,2.62,2.89,0.394,3,-0.323,4.28,8.13,7.44,5.78,8.65,1.3,3.66,0.182,-0.252,2.04,3.33,-0.0435,4.13,0.362,3.39
TAGCCTAGGTCACTGGGCCAGTATAGTACGCATC,3.22,2.31,-0.331,1.92,-0.779,4,5.05,4.62,1.68,3.41,3.48,5.27,1.2,0.865,0.976,1.32,-0.648,1.93,-0.15,3.91
CATACTGGGCCAAAAAGGTCATTGATGCCGATAA,3.78,4.56,3.26,4.16,0.973,4.63,2.82,3.82,1.24,3.11,3.46,3.71,0.731,0.232,2.9,4.68,3.77,5.06,2.12,3.82
TTACCAAGGTGAGCTGAGGTCGTGGATCCAACTC,1.09,0.85,-0.734,0.827,-1.47,2.1,0.337,0.913,0.0501,0.449,1.07,2.05,-0.299,-0.109,-0.369,3.77,-0.246,2.49,-0.727,1.94
TCATATAGGTAAAGGTGAAAGGCGAACGATATGA,0.813,1.12,-0.0796,1.17,0.0383,3.4,4.29,4.99,4.35,4.93,4.32,4.06,1.46,1.05,1.25,0.986,0.264,1.81,0.996,1.99
ACTAGAAGGCCAAGTTTGGGTCACTCAAACAAAG,0.681,0.517,-0.0475,0.902,-0.474,1.52,0.293,0.723,-0.386,0.134,0.0334,1.25,-0.516,-0.287,0.742,1.2,-0.219,2.15,-0.267,2.71
CCAGACAGGTGAGAAGGTGACTCAGCCTCGATTA,0.0148,-0.0121,-0.103,0.201,-0.178,0.868,0.495,0.694,-0.409,0.222,1.19,0.996,0.0696,-0.454,0.821,-0.175,0.603,0.235,0.708,1.02
TGAATGAGGTTATAAGATCAGCGAACGTTGCAAA,1.21,1.34,-0.415,0.765,-0.436,2.88,1.18,1.89,0.811,1.34,1.18,2,0.4,-0.321,-0.104,0.634,-0.373,1.33,-0.341,1.06
CGTCCAAGGTCATAGGAGGTCAGCGAAGACAGAT,7.87,7.84,5.46,6.23,1.15,6.44,6.36,5.99,2.57,4.9,3.34,4.77,0.336,-0.611,4.47,7.04,3.83,6.41,2.5,5.66
TCTATTAGTTGACTAGGGCAACCGAAACAGCGGA,0.843,0.805,-0.0763,0.429,0.447,1.45,0.971,2.37,3.68,3.07,3.04,3.38,0.37,0.987,1,0.491,0.269,0.566,0.68,0.994
CCTTACGGTTCAAGGTTATAGCACGGGTGGTACG,2.11,1.96,0.742,1.66,0.441,2.53,0.899,1.18,0.229,0.767,-0.682,0.211,0.502,-0.14,1.49,2.28,1.34,2.24,1.14,1.73
CCTCGGAGGACAGAAGGGCAGAGCTGTCCGCTTT,-0.424,-0.658,-0.967,-0.952,-1.04,-1.11,-0.572,-0.994,-1.32,-1.13,-0.39,-0.863,-1.35,-1.74,-0.82,-0.857,-0.749,-0.782,-0.361,1.2
ACTATTAGCTGAGACGAGGGCAACCGATAGGTTG,0.185,-0.00873,0.0861,0.0453,0.238,0.0501,0.663,0.238,-0.205,0.302,-0.032,0.377,-0.216,-0.0358,-0.21,0.33,0.536,0.226,0.488,0.935
